High-throughput results as filed in PubChem.
Rows were chosen to be rich in hits. Some 19% of all compounds tested hit in one or more screens of this group.
HT1080NT lethal – kills 2HG-producing HT-1080-NT fibrosarcoma cells. HT-1080-NT fibrosarcoma viability, CellTiter-Glo ATP luminescence, 48 h. 1.6% of 360,000 active. Potency, µM (top dose mostly 46.1 µM), for the others: at the top dose activity, negative = less viability, hits mostly cytotoxic. AID 686970;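 further: NT is the 2HG producing partner of a matched IDH1 knockdown line; potency means the concentration at half of the fitted maximal effect; 0% = DMSO-treated cells and -100% = media-only wells without cells; nearly all actives have a fitted effect of over 55% in size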
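HT-1080-NT; 750 cells/well; 5% FBS RPMI; 48 h compound, 37 degrees C; CellTiter-Glo luminescence; curve fitting and curve-class assignment.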
TDP1 cell noCPT – qHTS for Inhibitors of human tyrosyl-DNA phosphodiesterase 1 (TDP1): qHTS in cells in absence of CPT; DT40 Tdp1-/- hTDP1 cells, no CPT, ATP luminescence, 48 h; 15% of 420,000 active; Potency, µM (series often up to 46.2 µM), for inactives: at the highest dose activity change, negative = growth inhibition, most hits filed as inhibitors; AID 686978, 2013; further: potency means the concentration at half of the fitted maximal effect; nearly all actives have a fitted effect of over 55% in size
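DT40 Tdp1-/-;hTDP1 cells, no CPT (DMSO vehicle only), 400 cells/well; compounds pin-transferred; ≥48 hr, 37 °C; CellTiter-Glo 30 min RT dark, luminescence read.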
ELG1 repair inh – blocks ELG1-dependent DNA repair in HEK293T cells; Potency, µM (doses to about 46.1 µM), for inactives: top-dose activity change, negative = inhibition, usual class: inhibitors; HEK293T ELG1-luciferase reporter, luminescence, 16 h; DNA damage induced by 5-fluorouridine; 2.3% of 330,000 active; further: potency means the concentration at half of the fitted maximal effect; nearly all actives have a fitted effect of over 55% in size
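DMSO vehicle served as the neutral condition. Each well held 2,000 cells given 5-fluorouridine plus compound; after 16 hr at 37 °C/5% CO2, ONE-Glo was added and luciferase measured 30 min later.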
IL1B secr inh – inflammasome signaling inhibition, IL-1 beta readout; THP-1 LPS/ATP IL-1B secretion, AlphaLISA, 16 h; stronger effect = lower value; activity change, % at 57.5 µM; 4.7% of 360,000 active; in the data active means activity change below about -50%; inconclusive means mostly about -30% to -49%
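THP-1 cells pretreated 1 hr with compounds (up to 57.5 uM final), then stimulated with LPS (250 ng/mL final) plus ATP (1.25 mM final); secreted IL-1B measured by AlphaLISA after 16 hr, decreased signal indicating inhibition.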
DT40 TDP1 CPT – growth inhibition of DT40 Tdp1-/-;hTDP1 cells with camptothecin (screen for TDP1 inhibitors) | 12% of 420,000 active | Potency, µM (top dose mostly 46.2 µM), for inactives: at the highest dose activity change, negative = growth inhibition, most hits filed as inhibitors | chicken DT40 Tdp1-/-;hTDP1 cells + 20 nM CPT, ATP luminescence, 48 h; further: potency means the concentration at half of the fitted maximal effect; nearly all actives have a fitted effect of over 55% in size
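Chicken DT40 Tdp1-/- cells complemented with human TDP1, 400 cells/well, exposed to compounds plus 20 nM camptothecin for at least 48 h at 37 C; viability read as ATP content by CellTiter-Glo luminescence.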
HT1080 IDH1KD tx – HT-1080 IDH1 knockdown cell toxicity (counter line); HT-1080 IDH1 knockdown viability, ATP luminescence, 48 h; Potency, µM (series often up to 46.1 µM), inactives show at the highest dose activity, negative = toxicity, hits mostly cytotoxic; 2% of 360,000 active; AID 686971;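 further: potency means the concentration at half of the fitted maximal effect; 0% = DMSO wells and -100% = cell-free medium wells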
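IDH1KD HT-1080 cells, 750/well, RPMI + 5% FBS; compound pinned after 2 h settling; 48 h, 37 °C; CellTiter-Glo luminescence; % activity normalised to DMSO and no-cell wells; curves fitted, classed by r2 and efficacy.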
* hit, by the source's call; i = inactive; ? = inconclusive; / = not tested or not shown; [ ] = remark or other dose. Unless noted, the call rests on the fitted dose curve; in most records, active means well fitted curve in the direction sought with a large enough effect; inconclusive means small, poorly fitted or top-dose-only effect, or another doubt; inactive means no such curve, though single readings can be large; an effect the other way counts as inactive or inconclusive. Unless noted, on the % scale 0 is the no-effect control and ±100 the full control effect.

SMILES	HT1080NT lethal	TDP1 cell noCPT	ELG1 repair inh	IL1B secr inh	DT40 TDP1 CPT	HT1080 IDH1KD tx
Clc1cccc(CNc2nnnn2-c2ccccc2)c1	-5%	16µM*	?	41	?	-14%
CC(=O)c1cc2c(cc1NC(=O)CN1Cc3ccccc3C1=O)OCO2	-4%	5%	-1%	-8	-9%	-1%
Cc1cccc(CNC(=O)CCCN2C(=O)CCn3nc(-c4cccn4C)cc32)c1	/	-21%	/	/	-29%	/
O=C(CSc1nc(Cc2ccccc2)nc2ccccc12)Nc1nc2c(s1)CCCC2	-7%	?	3%	-12	?	?
O=C(ONc1ccc(N=NC(=O)c2ccccc2O)cc1)c1ccccc1	2.3µM*	6.5µM*	?	39	7.3µM*	1.8µM*
COc1ccc(-c2cn(-c3ccc(Br)cc3)c3[n+]2CCS3)cc1	-25%	6.5µM*	-18%	-76*	8.2µM*	-29%
CC(Cc1cccs1)NC(=O)Nc1ccc(F)cc1 (stereo unspecified)	2%	?	?	-21	-14%	7%
CCc1ccccc1NC(=O)c1nnn(CC(=O)Nc2c(C)cc(C)cc2C)c1N	/	-13%	/	/	12%	/
COC(=O)[C@]1(C)CCC[C@@]2(C)C3CC[C@@]4(C)C[C@]3(CCC21)CC(=O)N4C (stereo partly specified)	0%	?	-1%	-5	?	12%
CCC(CC)C(=O)Nc1cccc(-c2nc3ccccc3o2)c1	?	16µM*	-18%	-23	?	15%[9.24 µM]
COC(=O)[C@]12CCCCC=C1N(Cc1cccc3ccccc13)C(=O)[C@H](CC(=O)NCc1ccc(C)o1)C2	-28%	21µM*	/	0	?	?
COc1ccc(NC(=O)C(c2ccc(OC)cc2)n2c(=O)c(-c3ccco3)nc3ccccc32)cc1 (stereo unspecified)	-14%	?	/	-9	?	-22%
CC(C)OC(=O)c1c(NS(=O)(=O)c2ccccc2)sc2c1CCCC2	-16%	5.2µM*	-4%	0	6.5µM*	?
CC1Cc2ccccc2N1S(=O)(=O)c1cccs1 (stereo unspecified)	1%	16µM*	-6%	0	21µM*	-11%
O=c1c2ccccc2c(-c2ccc(O)cc2)nn1-c1cccc(C(F)(F)F)c1	?	15µM*	?	-98*	15µM*	21µM*
NC(=S)NN=C1c2ccccc2-c2cc(Br)ccc21	-9%	3.7µM*	/	-5	5.2µM*	-27%
CCn1c(NCc2cccc(Cl)c2)nc2ccccc21	/	23µM*	/	/	?	/
C=CC[C@@H](CC(=O)N[C@H](CO)Cc1ccccc1)C(=O)N[C@H](COC(=O)[C@H](CC=C)CC(=O)OC(C)(C)C)Cc1c[nH]c2ccccc12	?	?	/	-6	?	?
CC(C)N(Cc1ccccc1)C(=O)CCc1ccccc1	-2%	?	?	-24	15µM*	3%
CC(=O)c1ccc(N2CCN(C(=O)C3CCN(S(=O)(=O)c4c(C)noc4/C=C/c4ccc(C)cc4)CC3)CC2)cc1	/	2.6µM*	/	/	6.5µM*	/
O=C(CN1CCCCC1)Nc1nc(-c2ccc(F)c(F)c2)cs1	-10%	?	?	-10	?	-18%
Cc1occc1-c1nnc(SCC(=O)NC2CC2)n1C(C)C	15%	14%	2%	9	24%	9%
CC(C)[C@H](NC(=O)OC(C)(C)C)c1cc(C(=O)NCCc2c[nH]c3ccccc23)c(N)s1	-29%	21µM*	/	-2	16µM*	-21%
Clc1ccc(-c2nc(C3CCCCC3)no2)cc1	16%	9%	?	2	7%	17%
CCCCN(C)C(=O)C1CCC(CNS(=O)(=O)c2ccc3c(c2)CC(C)N3C(C)=O)CC1 (stereo unspecified)	-5%	16µM*	-29%	17	13µM*	8%
SMILES	HT1080NT lethal	TDP1 cell noCPT	ELG1 repair inh	IL1B secr inh	DT40 TDP1 CPT	HT1080 IDH1KD tx
CCOC(=O)c1cc(-c2ccc(OC)cc2)n(CCC(=O)NCCN2CCC(C)CC2)c1C	-15%	?	2%	?	?	-17%
CCNc1ncc2nc(-c3ccc(Cl)cc3)c(=O)n(-c3ccc(OC)cc3)c2n1	/	13µM*	/	/	?	/
CC1(C)CCCC2(C)C3C(O)CC2(C)C(O)C31 (stereo unspecified)	/	2%	/	/	0%	/
O=C(Cc1ccc([N+](=O)[O-])cc1)NCc1ccccn1	13%	2.9µM*	11%	27	4.6µM*	0%
COCCNC(=O)C1CCCN(S(=O)(=O)c2ccc3c(ccn3C)c2)C1 (stereo unspecified)	/	5%	/	/	-29%	/
CCn1nc(C)cc1-c1nnc(Sc2ncc([N+](=O)[O-])s2)n1C	10µM*	0.58µM*	?	-99*	0.58µM*	21µM*
COc1ccc(NC(=O)C[C@H]2C(=O)N(c3ccccc3)C[C@@H]2Cc2ccccc2)cc1	1%	?	/	-23	-23%	-10%
O=C(COc1ccc(Cl)cc1)N/N=C/c1cccc2cccnc12	-20%	18µM*	?	i	?	?
CCC(CC)c1nnc(NC(=O)C23CC4CC(CC(NC(C)=O)(C4)C2)C3)s1	4%	-24%	-13%	3	?	-3%
O=C1CCSC2(C(=O)N(Cc3ccc(F)cc3)c3ccccc32)N1c1ccccc1 (stereo unspecified)	/	8.2µM*	/	/	7.3µM*	/
CN(c1ccccc1)S(=O)(=O)c1cccc(NC(=O)CCNC(=O)c2ccco2)c1	1%	?	/	21	?	-1%
C=CCSc1nc2ccccc2n1C(=O)/C=C/c1cc(OC)c(OC)c(OC)c1	5µM*	2.1µM*	?	-104*	2.3µM*	2.2µM*
CC1(c2ccc(Cl)cc2)NC(=O)N(CC(=O)Nc2cccnc2Cl)C1=O (stereo unspecified)	5%	-10%	1%	10	?	3%
O=C(N/N=C/c1ccccc1)C1CCCN1C(=O)c1cc([N+](=O)[O-])cc([N+](=O)[O-])c1 (stereo unspecified)	-10%	-10%	-2%	-13	?	-8%
O=C(Nc1ccccc1Cl)c1cc(C2CCCCN2C(=O)c2ccccc2)on1 (stereo unspecified)	19%	?	/	9	29µM*	?
Cc1ccc(C(C)C)cc1OCC(=O)Nc1ccc(-n2cnnn2)cc1	1%	-20%	4%	-24	-13%	3%
